Results reported in the supplement of paper PMC10681739.

The sequences below were run against T1, ETS1 (UniProt P14921) (assay: ETS1 binding intensity (PBM fluorescence) in presence of RUNX1, normalised to ETS1-only experiment (arbitrary fluorescence units); higher = stronger binding). Details: ETS1 concentration 1 nM; RUNX1 concentration 25 nM.
T1 sequence: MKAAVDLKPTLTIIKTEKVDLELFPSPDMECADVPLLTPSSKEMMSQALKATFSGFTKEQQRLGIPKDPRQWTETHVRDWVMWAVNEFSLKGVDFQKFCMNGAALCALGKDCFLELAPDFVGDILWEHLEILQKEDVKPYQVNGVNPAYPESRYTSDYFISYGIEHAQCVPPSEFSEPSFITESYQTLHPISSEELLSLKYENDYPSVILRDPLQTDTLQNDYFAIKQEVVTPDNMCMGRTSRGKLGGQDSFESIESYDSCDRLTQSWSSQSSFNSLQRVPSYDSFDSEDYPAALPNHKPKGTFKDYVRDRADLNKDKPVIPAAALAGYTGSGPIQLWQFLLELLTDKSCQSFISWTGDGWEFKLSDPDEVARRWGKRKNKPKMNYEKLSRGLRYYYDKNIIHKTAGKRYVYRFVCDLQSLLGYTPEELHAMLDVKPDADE
Work on GCTGTCCGTTTCCGAGATGTTAATGCGGGATCTTGC yielded an ETS1 binding intensity of 402. Sequence TCATAAGGAAGTGGAGTGTAGTAACCACAGGCCCCG has an ETS1 binding intensity of 1100. TTTTTTCCGCCTGTAGGGTCACATTGTGGTTGATTG was tested, and the ETS1 binding intensity was 725. TAAGTGAATTTCCTGCCCGCCTCCGCCCACAGCGTA was tested, and the ETS1 binding intensity was 744. GGGGCTGGGAAAGGATGTGGTAAGGGCCAGTCAGTC was tested, and the ETS1 binding intensity was 3240. Sequence TTTATCATGAATGCAGGATGTGGGCAAACTCGCATC has an ETS1 binding intensity of 6100. Work on CCGGGCTGCGGAAGGCGGGAATTCTGCGGTTCGCGG yielded an ETS1 binding intensity of 1990. TTCATCTCTCACTTCCTGTGGTGACGGCTGACGGGG gave an ETS1 binding intensity of 4690. TCATTCTCTGATAAAGGAAGTGGTTACAGCACAATT showed an ETS1 binding intensity of 10200. Sequence TGCTCAAATGCAGGATGTGGTCTGAGAGTTTCTCCT has an ETS1 binding intensity of 6550. TCTGCCGCCAGCCCATCCGCGACCGCATCCAGATCT showed an ETS1 binding intensity of 653. For CTCCATCTGCCCGGAAAACCGCAGCCGCCCCAACCT, the ETS1 binding intensity was 3690. For CAATGGATGGCCACATCCTCACCACAAACTGAGTCA, the ETS1 binding intensity was 647. Sequence ACGGTGTGTCTCATTTCCTGTGGGTAACAGGCACCA has an ETS1 binding intensity of 3240. In the case of CCTTTCCGCGAGACCTTCCGCGGTTATCCAGCGAGT, the ETS1 binding intensity is reported as 481. GCCGTAGCGGAAGAGTGTTCGTGGTCATGTGACGCC gave an ETS1 binding intensity of 814. With TAGACTAACAGGGGAGGAAGTGGGTTGCAAGCCGTG the ETS1 binding intensity was 2740. AGAAACATCCTGCCCAGCCACCTGACCACAAGGCAC gave an ETS1 binding intensity of 1070. With TCCTCCGTTTCCGTAGTTCCGAGTTGCGGTTTCTCC the ETS1 binding intensity was 3790. For GCACCGTACCCGGAACTGCTCCCTCCCGCAGGCGCA, the ETS1 binding intensity was 540. TGGGCAAGATATCCTGGAAGTGGTTAAAAAAAATTA gave an ETS1 binding intensity of 1050.
